Results filed as inconclusive are left out. Activity calls are given as the source filed them. Calls follow the shape of the dose curve; as a rule, active = well fitted curve in the direction sought with a large enough effect; inconclusive = small, poorly fitted or top-dose-only effect, or another doubt; inactive = no such curve, though single readings can be large; an effect the other way counts as inactive or inconclusive. Numbered stars: 1 amine (or outer) side, 2 acyl side, 3 side chain; on linkers, the order of the positions; unused ones are H or OH. Square brackets hold non-standard residues; d marks the D form. Peptide text beside a SMILES is read from it. X10 = O=C(C(CC(O)CO)O[*:1])[*:2]; NMeV = CN[CH](C(=O)O)C(C)C; NMeA = CN[CH](C)C(=O)O; βAla = NCCC(=O)O
Legend:
[1] = molecular target: Cellular tumor antigen p53 (Homo sapiens) (UniProt P04637); assay: Primary qHTS for small molecule compounds that upregulate eGFP-tagged delta133p53alpha (in N-terminal) cells. (AID 2060322); conditions: NCI-H358 eGFP-delta133p53alpha fluorescence, 24 h; activation: stronger effect = higher value;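 also: cells pre-induced with doxycycline then dosed without doxycycline; series mostly up to about 56 µM; 0% = DMSO vehicle and 100% = reference activator; nearly all actives have a fitted effect of over 75% in size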
How it was run: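 NCI-H358 cells pre-induced 24 h with 10 ng/ml doxycycline for eGFP-delta133p53alpha, plated dox-free and exposed 24 h at 37C to titrated compounds. Fixed, Hoechst-stained; gated GFP peak intensity by laser scanning cytometry, normalized to DMSO (0%) and 57.5 uM 5-azacytidine (100%).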

[2] = molecular target: Aldehyde dehydrogenase, mitochondrial (Homo sapiens) (UniProt P05091); assay: qHTS for Inhibitors of the Aldehyde Dehydrogenase Family (ALDH2) Primary screen (AID 2061308);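 also: plate controls were vehicle for no effect and reference inhibitor for full effect; nearly all actives have a fitted effect of over 55% in size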
[3] = molecular target: Retinaldehyde dehydrogenase 3 (Homo sapiens) (UniProt P47895); assay: qHTS for Inhibitors of the Aldehyde Dehydrogenase Family (ALDH1A3) Primary screen (AID 2061315);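 also: plate controls were DMSO vehicle for no effect and reference inhibitor for full effect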

Cellular tumor antigen p53 (Homo sapiens), sequence (P04637 whole entry, looked up): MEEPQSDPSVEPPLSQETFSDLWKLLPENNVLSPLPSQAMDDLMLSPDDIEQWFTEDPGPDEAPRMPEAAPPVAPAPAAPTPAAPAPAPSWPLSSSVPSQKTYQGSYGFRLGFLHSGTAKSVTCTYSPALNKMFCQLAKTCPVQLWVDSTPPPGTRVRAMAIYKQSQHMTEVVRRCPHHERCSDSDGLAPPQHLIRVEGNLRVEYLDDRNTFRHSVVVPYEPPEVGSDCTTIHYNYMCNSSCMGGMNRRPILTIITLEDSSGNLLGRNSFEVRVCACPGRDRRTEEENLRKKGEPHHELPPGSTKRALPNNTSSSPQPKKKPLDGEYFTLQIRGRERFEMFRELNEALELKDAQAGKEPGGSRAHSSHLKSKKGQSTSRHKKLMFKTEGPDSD

C/C(=C\C=C\C(C)C1CCC2(C)C3CCC4C(C)(C)C(=O)CCC45CC35CCC12C)C(=O)O (configuration not stated)
inactive: activation [1] 5.36% | Potency [2] | Potency [3]

Cc1ccc(F)cc1S(=O)(=O)N[C@@H]1CCN(Cc2ccc(OC(C)C)cc2)C1
inactive: activation [1] -2.39% | Potency [2] | Potency [3]

C[C@@H]1CCO[C@H]2Cn3cc(C(=O)NCc4ccc(F)cc4F)c(=O)c(O)c3C(=O)N12
inactive: activation [1] 32.3% | Potency [2] | Potency [3]

CC(/C=C/C1=CC2=CC(=O)C(C)(O)C(O)C2=CO1)=C\C(C)CCO (configuration not stated)
inactive: activation [1] 7.63% | Potency [2] | Potency [3]

COc1ccc(C(=O)CC(=O)O)c2c1C=CC(C)(C)O2
inactive: activation [1] 23.2% | Potency [2] | Potency [3]

CC1C2=CC(=O)OC2(O)CC2C1C(O)CC1C(C)(CO)CCCC21C (configuration not stated)
inactive: activation [1] -9.16% | Potency [2] | Potency [3]

CCC(C)C1NC(=O)C2CCCN2C(=O)C(CC(O)CO)OC(=O)CCNC(=O)C(C)N(C)C(=O)C(C(C)C)N(C)C1=O (configuration not stated) (cyclo([X10]PI[NMeV][NMeA][βAla]); configuration not given here)
inactive: activation [1] -16% | Potency [2] | Potency [3]

CC(=O)N[C@H](Cc1ccc(O)cc1)C(=O)N[C@H](CCCN=C(N)N)C(=O)N[C@H](Cc1ccccc1)C(N)=O (Ac-[dY]-[dR]-[dF]-NH2)
inactive: activation [1] -15.7% | Potency [2] | Potency [3]

C[C@@H]1C(=O)OC[C@H]2C(C(=O)O)=C[C@@H]3CC(C)(C)C[C@]312
inactive: activation [1] -6.87% | Potency [2] | Potency [3]

Reference: PubChem BioAssay (NCATS)
